A number with no mark means an inactive call. For some assays here: Measured potencies and affinities stand elsewhere. Activity calls are given as the source filed them. Numbered stars: 1 amine (or outer) side, 2 acyl side, 3 side chain; on linkers, the order of the positions; unused ones are H or OH. Bridge positions count the residues as written; N and C are the ends. Square brackets hold non-standard residues; d marks the D form. Peptide text beside a SMILES is read from it. I, II: the chains in the order shown. Actinocin(9to1) = Cc1c2oc3c(C)ccc(C(=O)[*:1])c3nc-2c(C(=O)[*:2])c(N)c1=O; NMeV = CN[C@H](C(=O)O)C(C)C; Sar = CNCC(=O)O
Key:
[1] = Ebola virus entry assay, green fluorescence channel
[2] = Ebola virus entry assay, blue channel fluorescence
For efficacy in this document: 0% is about no effect.

Row | SMILES | efficacy [1] [%] | outcome [2] | AC50 [2]
1 | N[C@@H](Cc1cc(I)c(Oc2cc(I)c(O)c(I)c2)c(I)c1)C(=O)O | -10 | inactive | 
2 | CN(C)c1nc(N(C)C)nc(N(C)C)n1 | 14.8 | inactive | 
3 | CCOC(=O)[C@H](CCc1ccccc1)N[C@@H](C)C(=O)N1[C@H](C(=O)O)C[C@@H]2CCC[C@@H]21 | -29.2 | inactive | 
4 | CC12CC3CC(C)(C1)CC(N)(C3)C2 | 58.3 | inactive | 
5 | COCCCC/C(=N\OCCN)c1ccc(C(F)(F)F)cc1 | 124 | inactive | 
6 | CC(C(=O)O)c1cccc(C(=O)c2ccccc2)c1 (centres undefined) | 11.5 | inactive | 
7 | CCOC(=O)N1CCC(=C2c3ccc(Cl)cc3CCc3cccnc32)CC1 | 62.3 | inactive | 
8 | Cc1c2oc3c(C)ccc(C(=O)N[C@@H]4C(=O)N[C@H](C(C)C)C(=O)N5CCC[C@H]5C(=O)N(C)CC(=O)N(C)[C@@H](C(C)C)C(=O)O[C@@H]4C)c3nc-2c(C(=O)N[C@@H]2C(=O)N[C@H](C(C)C)C(=O)N3CCC[C@H]3C(=O)N(C)CC(=O)N(C)[C@@H](C(C)C)C(=O)O[C@@H]2C)c(N)c1=O (I: T[dV]P[Sar][NMeV] / II: T[dV]P[Sar][NMeV]; ester I:1-I:C, II:1-II:C; linker I:N-II:N via Actinocin(9to1)) | 27.3 | inactive | 
9 | CCCNCC(O)COc1ccccc1C(=O)CCc1ccccc1 (centres undefined) | 86.9 |  | 11.2 µM (active)
10 | CN(C)[C@@H]1C(=O)C(C(N)=O)=C(O)[C@@]2(O)C(=O)C3=C(O)c4c(O)ccc(Cl)c4[C@@H](O)[C@H]3C[C@@H]12 | 117 | inactive | 
11 | Nc1nc2c(ncn2COCCO)c(=O)[nH]1 | -5.83 | inactive | 
12 | CCC(C)(C)C(=O)O[C@H]1C[C@@H](C)C=C2C=C[C@H](C)[C@H](CC[C@@H]3C[C@@H](O)CC(=O)O3)[C@H]21 | 37.4 | inactive | 
13 | C#Cc1cccc(Nc2ncnc3cc(OCCOC)c(OCCOC)cc23)c1 | -13.7 | inactive | 
14 | CNS(=O)(=O)CCc1ccc2[nH]cc(C3CCN(C)CC3)c2c1 | -15 | inactive | 
15 | O=c1[nH]c2ccccc2n1C1CCN(CCCC(c2ccc(F)cc2)c2ccc(F)cc2)CC1 | -303 |  | 11.2 µM (active)
16 | CC(C)(O)c1ccccc1CC[C@@H](SCC1(CC(=O)O)CC1)c1cccc(/C=C/c2ccc3ccc(Cl)cc3n2)c1 | 12.9 | inactive | 
17 | CC[C@]1(O)C[C@H]2CN(CCc3c([nH]c4ccccc34)[C@@](C(=O)OC)(c3cc4c(cc3OC)N(C=O)[C@H]3[C@@](O)(C(=O)OC)[C@H](OC(C)=O)[C@]5(CC)C=CCN6CC[C@]43[C@@H]65)C2)C1 | 37.5 | inactive | 
18 | COc1ccccc1OCC(O)CN1CCN(CC(=O)Nc2c(C)cccc2C)CC1 (centres undefined) | 29.5 | inactive | 
19 | CN(C)CCCN1c2ccccc2Sc2ccc(Cl)cc21 | -179 |  | 10 µM (active)
20 | CN1CCC(=C2c3ccccc3C=Cc3ccccc32)CC1 | 67.2 | inactive | 
21 | COc1nc(N)nc2c1ncn2[C@@H]1O[C@H](CO)[C@@H](O)[C@@H]1O | -33.2 | inactive | 
22 | CS(=O)(=O)OCCCCOS(C)(=O)=O | 19.1 | inactive | 
